The supplement of paper PMC6555819

These sequences were tested on PPARg homodimer (NR concentration 180 nM) (assay: PBM binding z-score (relative to random genomic background probes); higher = stronger binding; sequences stand for … in GC…GCGATTGACAGCGTAGAATGAAGG).
In short: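 Ligand-free nuclear receptor dimers were bound for 1 h to custom Agilent 4×180K protein-binding microarrays. Detection used antibodies against each partner (one per run). Binding z-scores rest on regression-normalized fluorescence, with random background probes as the reference.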
In the case of TCATTTAGGTAAAAGGTGAAAGTCGGTGTGGTAA, the PBM binding z-score is reported as 2.08.
Work on CCTAGTTAGTCAGGAGGTCACACACCGGATATGA yielded a PBM binding z-score of 3.69.
TATACAGGGTCAAAGGCCAGAGGACGAATGTCGA showed a PBM binding z-score of 3.14.
GTACCAAGGTGAATAGGTGGTTGATGAGTAGGCG gave a PBM binding z-score of 0.741.
Work on CGAACGAGGGCAGGAGTTGATAGCAAATGCCGAT yielded a PBM binding z-score of -0.323.
CCTTACGGGTCACGAGGCTATAGCACGACGAGCG showed a PBM binding z-score of 1.81.
With TCTATTAGTTGAAGGACAACCGACGAGTCCGTTT the PBM binding z-score was 1.31.
For CGTCCAAGGCCATAGGAGGTCAGTGAAGACAGAT, the PBM binding z-score was 0.925.
In the case of CCTACTGGGCCATTCAGAGGTCATTCATCATATG, the PBM binding z-score is reported as 2.18.
AGAATGAGGTTATACGTGGATCAGGGAAGAAAGT was tested, and the PBM binding z-score was 1.69.
With TCATATATGTAATACAGGTGAAAGTCGGCATCTA the PBM binding z-score was 0.745.
In the case of ATCGAAAGGTCGGGGTGAGTATAGAGAAAGGGAA, the PBM binding z-score is reported as 1.98.
ATCTCTAGGTAAAGTTCAGGGAAAGATCGATAGA was tested, and the PBM binding z-score was 2.21.
Work on ATATGTAGGTTACATCCGGGTCACTCAGGCTATG yielded a PBM binding z-score of 2.34.
GCTAGAAGGCCATTTGGGTCACTCAATGACGGGC showed a PBM binding z-score of 0.149.
GGAACGAGGGCTAGTTGATAGCAGAGTTTGATGG gave a PBM binding z-score of -0.214.
With TGAACGAGGTTAAAGATCAGGGAACGTGGCGTCG the PBM binding z-score was 0.615.
In the case of TCATATAGGTAAAGATGAAAGTCGAACGATATGA, the PBM binding z-score is reported as -1.18.
Sequence AGAACGAGGGCAATGAGTTGATACCACGGGTGGC has a PBM binding z-score of 0.443.
In the case of CAGCCTGGGTCAGGGCCAGTATAGGAGGAACGTT, the PBM binding z-score is reported as 0.728.
Sequence CCTTACGGGTCACGAGGTTATAACACGACGAGCG has a PBM binding z-score of 2.11.
In the case of TCTGCGAGGTCAACGATGGTCAGCTAATCTGCTA, the PBM binding z-score is reported as 3.27.
Work on GCTAGCAGCCCATTTGGGTCACTCAATGACGGGC yielded a PBM binding z-score of -0.798.
CCTGCTGGGTCAATGGTCAGCTAAAGCAGCTCGC showed a PBM binding z-score of 0.557.
Sequence TAGCCTAAGTCATTCAGGGGCCAGTATAGAAAGC has a PBM binding z-score of 0.00647.
With CCTTACGGGTCACTAACAGGTTATAGCATTTGGA the PBM binding z-score was 2.62.
For TTCCCAAGGTGAAAGGTCGTTGATGCACGCCTTG, the PBM binding z-score was 1.79.
With AGAACGAGGGCACGCTGAGTTGATATCAGAGTAG the PBM binding z-score was 0.168.
CTACCAAGGTGAACAAGGTCGTGGATTACTATTC showed a PBM binding z-score of 1.98.
For CGAACTAGGGCAAGGACAGTGAATCTCCGCACGC, the PBM binding z-score was -0.153.
CGAATTAGGTCAGAACAGGACAGTGAAGGATGAT was tested, and the PBM binding z-score was 1.73.
With GCTCCTAGGTCAGGTTGGTCAGCTAACGGGTACG the PBM binding z-score was 0.823.
Sequence TTACCTAGGTGAAAGGTCGTTGATGCACGCCTTG has a PBM binding z-score of 1.73.
For TCTATTAGTTGATTAGGGCAACCAAAACAGCGGA, the PBM binding z-score was 0.9.
With TCGAGTTGGTCAAAGGTCACACACTCGAAATGCG the PBM binding z-score was 8.37.
Work on CAAACTAGGTCACGAAAGGACAAAGTCGAATGAC yielded a PBM binding z-score of 2.7.
TAGCCTAGGTCAGATCGAGCCAGTATACGCTATA was tested, and the PBM binding z-score was -0.43.
With AATACAGGGTCACTAGGCCAGACTAGGTACGAAT the PBM binding z-score was 1.28.
CGTCCGAGGTCAGAGAGGTCAGTGAATGCCGAGT gave a PBM binding z-score of 4.74.
Sequence CAAACTAAGTCACAGAGGTCAAAGTCCGTGCGTA has a PBM binding z-score of 4.44.
